# Experimental data from PubChem BioAssay (NCI).
# The panel holds about 83,000 compounds, 20% with a hit somewhere; the sample as a whole holds those more often.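 A percent growth of 40 corresponds to 60% growth inhibition; 0 means no net growth; -100 means all cells died. Active threshold: below 10.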 A number with no mark means an inactive call. Activity calls are given as the source filed them.
# Assays:
# Assay in all cases: NCI-60 one-dose screen, 48 h (100 = growth as untreated, 0 = no growth, -100 = all killed)
# Details in all cases: 10 µM unless noted
# [1] = test system: RPMI-8226 leukemia
# [2] = test system: OVCAR-8 ovarian
# [3] = test system: OVCAR-5 ovarian
# [4] = test system: OVCAR-4 ovarian
# [5] = test system: SK-OV-3 ovarian
# [6] = test system: IGROV1 ovarian
# [7] = test system: OVCAR-3 ovarian
# [8] = test system: HS 578T breast
# [9] = test system: NCI/ADR-RES ovarian
# [10] = test system: T-47D breast
SMILES,growth [1],growth [2],growth [3],growth [4],growth [5],growth [6],growth [7],growth [8],growth [9],growth [10]
CN1CCN(Cc2ccc(NC(=O)c3cncc(C#Cc4nc(N)nc5[nH]ncc45)c3)cc2C(F)(F)F)CC1,55.2%,100%,108%,88.8%,122%,109%,66.5%,99.1%,114%,93.5%
OC(CNC1CCCCC1)Cn1c2ccc(I)cc2c2cc(I)ccc21 (stereo not given),52.2%,70.9%,82.9%,77%,91.6%,70.8%,65.7%,79.6%,62.8%,81.3%
CCOC(=O)c1c2c(n3cccc(Cl)c13)C(=O)c1ncccc1C2=O,61.2%,12%,84.1%,23.5%,54.4%,61.9%,5.39% (active),61.3%,38.3%,75.9%
COc1ccc(OC)c(NC(=O)/C(C#N)=C/c2ccco2)c1,93.7%,102%,115%,77%,88.2%,92.7%,110%,108%,103%,57.5%
COc1ccc(C2Nc3nc(OC)n(C)c(=O)c3N=C3c4ccccc4C(=O)C32)cc1 (stereo not given),92.1%,103%,103%,88.5%,109%,140%,94.6%,100%,97.6%,101%
CC/C(=C(\CC)c1ccc(OCC[N+](C)(C)C)cc1)c1ccc(OC)cc1,31.1%,53%,102%,68.5%,86.9%,68.8%,51.3%,72.3%,107%,59%
O=c1c2cc(F)ccc2sc2c(NCCCNCCO)nc3ccc(Cl)cc3c12,36%,63.7%,79.5%,61%,87.7%,32%,68%,56.8%,85.8%,57.5%
O=S1(=O)N(Cc2ccccc2)[C@@H](Cc2ccccc2)C2O[C@H]2[C@H](Cc2ccccc2)N1Cc1ccccc1 (stereo not given in full),27.9%,52.4%,93.5%,6.6% (active),47%,60.6%,62.8%,98.9%,40%,32.5%
CC(C)CCNCC(O)Cn1c2ccccc2c2ccccc21 (stereo not given),-24% (active),6.95% (active),41.3%,21.8%,28.5%,10.3%,-36.2% (active),24.3%,20%,12.2%
O=c1cc(NC2CCN(CCCc3ccccc3)CC2)c2cc(Cl)ccc2o1,-8.63% (active),-0.533% (active),30.5%,12.7%,4.31% (active),-4.09% (active),-16.6% (active),2.69% (active),6.68% (active),4.55% (active)
COc1cc(/C=C/C(=O)N2c3ccccc3CC2C)c(OC)c2c1OCO2 (stereo not given),88.6%,96.9%,87.1%,96.6%,122%,105%,103%,96.2%,81.5%,77.2%
Oc1[nH]c2ccccc2c1N=Nc1nnc2n1N=C(c1ccccc1)CS2,92.8%,59.1%,101%,59.6%,89.8%,97.5%,88.4%,72%,105%,64.3%
CCN(CC)CCCNc1ccnc2cc3ccccc3cc12,74.2%,60.1%,84.7%,77.4%,72.4%,81.2%,74.5%,68.4%,71.1%,66%
COc1cc(C2C3=C(COC3=O)N(CCO)c3cc4c(cc32)CCC4)cc(OC)c1O (stereo not given),32.2%,22.6%,56.6%,38.2%,37.7%,17.5%,-35.5% (active),32%,52.8%,46.4%
O=C(c1ccccc1)N(C(=S)NCCc1ccc(Cl)cc1)c1ccc(Cl)cc1,62.5%,41.1%,81.3%,88.8%,104%,87.4%,27.7%,62.5%,101%,45.5%
Cc1cc(Br)c(N)c(Br)c1,99.5%,101%,100%,94.9%,83.3%,110%,108%,109%,98%,92.5%
O=C(Nc1ccc(F)cc1F)c1cc(Br)ccc1O,-10.4% (active),8.63% (active),-7.85% (active),-0.761% (active),-21.8% (active),15.5%,0.111% (active),10.2%,1.62% (active),-20.1% (active)
O=C(NCCCN1CCC(N2CCCCC2)CC1)C1=Cc2cc(Br)ccc2OC1,30.3%,19%,77%,45.5%,86.4%,33.3%,48.6%,55.8%,38.9%,44.8%
CCOC(=O)c1c2c(c(C)n1Cc1ccc(OC)cc1)-c1oncc1CC2,62.9%,88.3%,81.7%,89.6%,105%,80.8%,98.5%,69.7%,85.8%,90.5%
O=C1C(Cl)=C(NCc2ccco2)C(=O)c2ccccc21,38.9%,93.7%,116%,85.4%,115%,57.6%,84.6%,89.6%,84.6%,69.1%
CN(C)c1ccc(N=Cc2ccc(N3CCOCC3)cc2)cc1,47.5%,62.7%,111%,19.1%,94.7%,117%,-4.05% (active),107%,83.1%,94.4%
CCOC(=O)c1cc2c(n1Cc1cccc(OC)c1)-c1oncc1CCC2,19.1%,33.4%,72.8%,54.3%,20.7%,7.29% (active),-8.41% (active),6.59% (active),12.2%,33.1%
COc1cc2nc(-c3cccc4cccnc34)nc(NC3CCN(Cc4ccccc4)CC3)c2cc1OC,-48.7% (active),-55% (active),-90.6% (active),-91.1% (active),-74.7% (active),-61.5% (active),-85.9% (active),-41.7% (active),6.52% (active),-64.4% (active)
COc1ccc(C2c3ccc4ccccc4c3Oc3ncn(CCCn4ccnc4)c(=N)c32)cc1OC (stereo not given),36.1%,67.8%,67.5%,58.9%,76.1%,72.8%,61.3%,83.9%,67.8%,72.4%
COc1ccc(Br)c(/C=C2\SC(=Nc3ccc(O)cc3)NC2=O)c1,51.7%,98%,104%,83%,89.9%,94.3%,102%,86.5%,106%,68.5%
Cc1ccc(C)c(-c2csc(Nc3ccc(C)c(C)c3)n2)c1,2.64% (active),54.5%,94%,54.5%,77.8%,81%,67.4%,57.9%,54.2%,39.3%
O=[N+]([O-])c1cc2c(ccc3occc32)o1,36.5%,30%,72.7%,66.6%,14.7%,27.1%,39.4%,50.4%,29.2%,95.1%
